# Results published in PubChem BioAssay.
# Several values for one entry are separate records, joined by “and”; a condition that tells them apart may be missing. Identical values can stand only once. Activity calls are given as the source filed them.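 Rule for the calls, unless noted: active = compounds whose cell count with miR-34 switched on is under 0.7 times the count with it off; inactive = the rest.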
# Legend:
# [1] = stimulators of nuclear beta-catenin in C2C12, primary screen, imaging, WNT3A-conditioned medium, mouse C2C12, NPC library (AID 1117326; in the data active = nuclear beta-catenin stimulation mostly above about 4.2%, no sharp cut-off; inactive = mostly below about 10%); conditions: stronger effect = higher value
# [2] = stimulators of insulin release from INS-1E, primary screen, cell-based, 5 mM glucose, NPC library (AID 1117329;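 active = compound raises insulin release from rat beta cells at 5 mM glucose, no numeric limit stated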); conditions: rat INS-1E insulin secretion, at 10 µM, stronger effect = higher value
# [3] = growth inhibition of GSK3B-pretreated HCT116 cells – cell-based, CellTiter-Glo, 0.2 to 20 µM (AID 1117336;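 active = compounds lowering colon cancer cell viability after pretreatment blocking the GSK3B kinase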); conditions: HCT116 viability after GSK3B inhibitor, at 20 µM, stronger effect = higher value
# [4] = inhibition of endothelial tube formation, primary screen, imaging, VEGF stimulated, CD31 staining, tube area, NPC library (AID 1117340;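 active = compound that reduces growth-factor-driven endothelial tube area in a mixed cell culture, no cutoff stated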); conditions: VEGF-stimulated ADSC/ECFC co-culture, at 10 µM, stronger effect = higher value
# [5] = glucagon-like peptide 1 release enhancers, primary assay, NCI-H716 cell line, NPC library (AID 1117341;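 active = compound raises GLP1 secretion from the human gut endocrine cells, with no numeric limit stated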); conditions: NCI-H716 cells, at 10 µM, stronger effect = higher value
# [6] = HCT116 colon cancer cell growth inhibition, primary screen, CellTiter-Glo luminescence, NPC library (AID 1117342;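 active = compounds that lower survival of HCT116 colon cancer cells in the luminescence readout, no numeric limit stated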); conditions: at 20 µM (top of the series)
# [7] = CellTiter-Glo luminescent readout of SW480 viability loss, NPC library primary (AID 1117343;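 active = compounds that lower viability of the colon cancer cells in the luminescence readout, with no numeric limit stated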); conditions: CellTiter-Glo luminescence; at 20 µM (top of the series) unless noted
# [8] = decreased DLD-1 cellular survival, CellTiter-Glo luminescent readout, NPC compound collection, primary HTS (AID 1117346;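 active = compounds that lower survival of DLD-1 colon cancer cells in the luminescence readout, no cutoff given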); conditions: DLD-1 viability, CellTiter-Glo luminescence; at 20 µM (top of the series)
# [9] = differential killing of epithelial or mesenchymal cells, primary screen, imaging, PC-3E GFP, TEM4-18 mCherry, co-culture (AID 1345086;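 active = compounds killing one labelled cell type while sparing the other, by normalised counts and ratio limits, not self-fluorescent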;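 for all read-outs here: cells exposed to compound for 72 h before imaging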;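 for red/green cell ratio (normalised): normalised mesenchymal count divided by normalised epithelial count so high means epithelial killing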); conditions: imaging cell counts, at 1 µM; for red/green cell ratio (normalised): actives lie on both sides, counts scaled to control wells, 1 = unselective
# [10] = sensitizers of A549 cells to miR-34 induction, primary screen, imaging, A549 dox-inducible miR-34, nuclei and caspase counts (AID 1347080); conditions: A549 miR-34 inducible, Hoechst nuclei count, 48 h
# [11] = biological target: NAD(+) hydrolase SARM1 (Homo sapiens) (UniProt Q6SZW1); experiment: SARM1 TIR NADase inhibitors, cell lysate, NAD-Glo luminescence (AID 1508614;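 active = compound whose remaining NAD level is above about 45 nM, limit read from the data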;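 note: higher remaining NAD means stronger inhibition of SARM1 NADase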); conditions: SAM-TIR HEK293T lysate NADase, at 1 µM, stronger effect = higher value
# NAD(+) hydrolase SARM1 (Homo sapiens), sequence (Q6SZW1 whole entry, looked up): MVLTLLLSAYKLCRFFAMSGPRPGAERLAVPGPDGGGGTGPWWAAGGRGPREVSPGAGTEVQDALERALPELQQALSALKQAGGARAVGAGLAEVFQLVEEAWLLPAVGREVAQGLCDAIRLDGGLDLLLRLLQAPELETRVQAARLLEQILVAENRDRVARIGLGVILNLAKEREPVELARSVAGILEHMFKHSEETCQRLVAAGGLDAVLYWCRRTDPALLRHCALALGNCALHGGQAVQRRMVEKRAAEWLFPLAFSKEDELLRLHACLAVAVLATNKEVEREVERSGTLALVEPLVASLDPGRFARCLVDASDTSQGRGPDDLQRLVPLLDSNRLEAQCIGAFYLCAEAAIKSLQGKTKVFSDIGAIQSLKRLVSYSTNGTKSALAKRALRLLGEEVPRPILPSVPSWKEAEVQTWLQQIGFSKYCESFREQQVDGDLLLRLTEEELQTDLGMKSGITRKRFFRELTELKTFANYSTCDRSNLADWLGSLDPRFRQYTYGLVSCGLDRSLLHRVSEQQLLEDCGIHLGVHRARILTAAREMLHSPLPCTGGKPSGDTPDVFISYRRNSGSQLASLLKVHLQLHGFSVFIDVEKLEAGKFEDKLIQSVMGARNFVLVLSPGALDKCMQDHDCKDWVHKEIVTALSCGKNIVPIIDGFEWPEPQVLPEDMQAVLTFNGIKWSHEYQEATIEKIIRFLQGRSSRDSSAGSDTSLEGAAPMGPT
# [12] = hESC survival regulators, cell-based (AID 493140; call rule not given here;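 note: cells exposed to compounds for four days before counting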); conditions: human embryonic stem cell survival screen; stronger effect = higher value
# [13] = liver-stage malaria parasite growth inhibition, primary screen, cell-based, HepG2, luciferase luminescence, HepG2 viability (AID 624349; in the data active = parasite load remaining mostly below about 12%, no sharp cut-off; inactive = mostly above about 10%;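 note: 100% = mean of DMSO negative control wells on the same plate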); conditions: P. berghei liver stage in HepG2, luciferase luminescence, concentration not given here; parasite load remaining: stronger effect = lower value; viability: measured here: HepG2 viability without parasites
# [14] = survival rescue of mitochondrial mutant cells in low glucose, primary screen, MELAS cybrids, Rieske KO mouse fibroblasts, CellTiter-Glo (AID 1508586;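 active = mean z-score across replicates of 1.96 or higher in either the MELAS or the Rieske mutant cell line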;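 note: z relative to plate mean and SD of compound and empty wells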)
# [15] = measured here: epithelial PC-3E GFP cell survival
# [16] = measured here: mesenchymal TEM4-18 mCherry cell survival
# [17] = stronger effect = lower value, cell number ratio, induced over uninduced
# [18] = measured here: relative caspase fold change +Dox/-Dox
# [19] = measured here: total cells with miR-34 induction, stronger effect = lower value
# [20] = measured here: total cells without miR-34 induction
# [21] = MELAS cybrid survival, CellTiter-Glo 48 h, stronger effect = higher value
# [22] = Rieske KO mouse fibroblast survival, CellTiter-Glo 72 h
smiles,measurement,setting,value
CC(O)C(=O)O (configuration not stated),nuclear beta-catenin stimulation,[1]; at 10 µM,2.5% (inactive)
same,nuclear beta-catenin stimulation,"[1]; stimulation, at 2 µM",3%
same,insulin secretion stimulation,[2],-0.6% (inactive)
same,viability decrease,[3],-5.3% (inactive)
same,tube area decrease,[4],8.4% (inactive)
same,GLP1 secretion stimulation,[5],3.4% (inactive)
same,inhibition of viability,[6],2.73% (inactive)
same,viability decrease (inhibition),[7],-11.7% (inactive)
same,viability decrease (inhibition),[8],-8.5% (inactive)
same,red/green cell ratio (normalised),[9],1.08 (inactive)
same,normalised cell number,[9]; [15],1.05
same,normalised cell number,[9]; [16],1.14
same,fold change,[10]; [17],0.885 (inactive)
same,fold change,[10]; [18],0.852
same,cell count,[10]; [19],8900
same,cell count,[10]; [20],10100
same,remaining NAD,[11],10 nM (inactive)
Cc1c(N)c(=O)n(-c2ccccc2)n1C,survival,[12],19.6 (inactive)
same,parasite load remaining,[13],27.9% (inactive) and 86.5% (inactive) and 114% (inactive)
same,viability,[13],47% and 66.5% and 89.3%
same,nuclear beta-catenin stimulation,[1]; at 10 µM,1.1% (inactive)
same,nuclear beta-catenin stimulation,"[1]; stimulation, at 2 µM",1.8%
same,insulin secretion stimulation,[2],-0.3% (inactive)
same,viability decrease,[3],-9.25% (inactive)
same,tube area decrease,[4],-13.4% (inactive)
same,GLP1 secretion stimulation,[5],1.1% (inactive)
same,inhibition of viability,[6],-5.1% (inactive)
same,viability decrease (inhibition),[7],45.9% (inactive)
same,viability decrease (inhibition),[8],10.9% (inactive)
same,red/green cell ratio (normalised),[9],0.99 (inactive)
same,normalised cell number,[9]; [15],1.14
same,normalised cell number,[9]; [16],1.13
same,fold change,[10]; [17],0.844 (inactive)
same,fold change,[10]; [18],1.06
same,cell count,[10]; [19],8260
same,cell count,[10]; [20],9790
same,z-score,[14]; [21],-0.073 (inactive)
same,z-score,[14]; [22],-0.119
CCCCCCCCCCCCCCCC[N+](C)(C)CCN(Cc1ccc(OC)cc1)c1ncccn1,survival,[12],0.417 (inactive)
same,parasite load remaining,[13],24.3% (inactive)
same,viability,[13],77.4%
same,nuclear beta-catenin stimulation,[1]; at 10 µM,-5.4% (inactive)
same,nuclear beta-catenin stimulation,"[1]; stimulation, at 2 µM",0%
same,insulin secretion stimulation,[2],2.9% (inactive)
same,viability decrease,[3],100% (active)
same,tube area decrease,[4],110% (active)
same,GLP1 secretion stimulation,[5],79.6% (active)
same,inhibition of viability,[6],101% (active)
same,viability decrease (inhibition),[7],120% (active)
same,viability decrease (inhibition),[8],103% (active)
same,red/green cell ratio (normalised),[9],0.95 (inactive)
same,normalised cell number,[9]; [15],1.06
same,normalised cell number,[9]; [16],1
same,fold change,[10]; [17],0.797 (inactive)
same,fold change,[10]; [18],1.23
same,cell count,[10]; [19],4700
same,cell count,[10]; [20],5900
same,z-score,[14]; [21],-2.42 (inactive)
same,z-score,[14]; [22],1.31
same,remaining NAD,[11],10 nM (inactive)
CN1C(=O)CC(c2ccccc2)C1=O (configuration not stated),survival,[12],19.1 (inactive)
same,parasite load remaining,[13],94.6% (inactive)
same,viability,[13],73.1%
same,nuclear beta-catenin stimulation,[1]; at 10 µM,0.4% (inactive)
same,nuclear beta-catenin stimulation,"[1]; stimulation, at 2 µM",0.3%
same,insulin secretion stimulation,[2],-0.7% (inactive)
same,viability decrease,[3],4.95% (inactive)
same,tube area decrease,[4],-2.7% (inactive)
same,GLP1 secretion stimulation,[5],-0.4% (inactive)
same,inhibition of viability,[6],-5.7% (inactive)
same,viability decrease (inhibition),[7],54.4% (active)
same,viability decrease (inhibition),[8],12.9% (inactive)
same,red/green cell ratio (normalised),[9],0.99 (inactive)
same,normalised cell number,[9]; [15],1.01
same,normalised cell number,[9]; [16],1
same,fold change,[10]; [17],0.941 (inactive) and 0.972 (inactive)
same,fold change,[10]; [18],1.17 and 0.864
same,cell count,[10]; [19],9250 and 9510
same,cell count,[10]; [20],9830 and 9780
same,z-score,[14]; [21],0.397 (inactive)
same,z-score,[14]; [22],0.0941
same,remaining NAD,[11],10 nM (inactive)
CCN1C(=O)NC(c2ccccc2)C1=O (configuration not stated),survival,[12],2.42 (inactive)
same,parasite load remaining,[13],83.9% (inactive)
same,viability,[13],100%
same,nuclear beta-catenin stimulation,[1]; at 10 µM,-2.4% (inactive)
same,nuclear beta-catenin stimulation,"[1]; stimulation, at 2 µM",-0.9%
same,insulin secretion stimulation,[2],-1% (inactive)
same,viability decrease,[3],-5.5% (inactive)
same,tube area decrease,[4],-23% (inactive)
same,GLP1 secretion stimulation,[5],7% (inactive)
same,inhibition of viability,[6],-1% (inactive)
same,viability decrease (inhibition),[7],2.2% (inactive)
same,viability decrease (inhibition),[8],8.6% (inactive)
same,red/green cell ratio (normalised),[9],0.92 (inactive)
same,normalised cell number,[9]; [15],1.08
same,normalised cell number,[9]; [16],1
same,fold change,[10]; [17],0.858 (inactive)
same,fold change,[10]; [18],1.11
same,cell count,[10]; [19],8830
same,cell count,[10]; [20],10300
same,z-score,[14]; [21],0.723 (inactive)
same,z-score,[14]; [22],0.79
same,remaining NAD,[11],10 nM (inactive)
NC(=O)NS(=O)(=O)c1ccc(N)cc1,nuclear beta-catenin stimulation,[1]; at 10 µM,-1.6% (inactive)
same,nuclear beta-catenin stimulation,"[1]; stimulation, at 2 µM",0.3%
same,insulin secretion stimulation,[2],5.8% (inactive)
same,viability decrease,[3],-1.6% (inactive)
same,tube area decrease,[4],-10.6% (inactive)
same,GLP1 secretion stimulation,[5],-4.5% (inactive)
same,inhibition of viability,[6],6.1% (inactive)
same,viability decrease (inhibition),[7],75.8% (active)
same,viability decrease (inhibition),[8],-12.6% (inactive)
same,red/green cell ratio (normalised),[9],0.74 (inactive)
same,normalised cell number,[9]; [15],1.37
same,normalised cell number,[9]; [16],1.02
same,fold change,[10]; [17],0.96 (inactive)
same,fold change,[10]; [18],0.945
same,cell count,[10]; [19],8990
same,cell count,[10]; [20],9360
same,remaining NAD,[11],10 nM (inactive)
S=C=Nc1ccc(N=C=S)cc1,nuclear beta-catenin stimulation,[1]; at 10 µM,16.4% (inactive)
same,nuclear beta-catenin stimulation,"[1]; stimulation, at 2 µM",-0.1%
same,insulin secretion stimulation,[2],3.2% (inactive)
same,viability decrease,[3],77.2% (active)
same,tube area decrease,[4],100% (active)
same,GLP1 secretion stimulation,[5],-3.9% (inactive)
same,inhibition of viability,[6],57% (active)
same,viability decrease (inhibition),[7],73.5% (active)
same,viability decrease (inhibition),[8],81.3% (active)
same,red/green cell ratio (normalised),[9],0.76 (inactive)
same,normalised cell number,[9]; [15],1.12
same,normalised cell number,[9]; [16],0.86
same,fold change,[10]; [17],0.826 (inactive)
same,fold change,[10]; [18],1.4
same,cell count,[10]; [19],7160
same,cell count,[10]; [20],8680
same,remaining NAD,[11],10 nM (inactive)
Cc1cc2nc3ccc(=[N+](C)C)cc-3sc2cc1N,nuclear beta-catenin stimulation,[1]; at 10 µM,21.6% (inactive)
same,nuclear beta-catenin stimulation,"[1]; stimulation, at 2 µM",1%
same,insulin secretion stimulation,[2],-0.6% (inactive)
same,viability decrease,[3],90.5% (active)
same,tube area decrease,[4],108% (active)
same,GLP1 secretion stimulation,[5],-3.7% (inactive)
same,inhibition of viability,[6],82.7% (active)
same,viability decrease (inhibition),[7],85% (active)
same,viability decrease (inhibition),[8],38.4% (inactive)
same,red/green cell ratio (normalised),[9],1.59 (inactive)
same,normalised cell number,[9]; [15],0.17
same,normalised cell number,[9]; [16],0.28
same,fold change,[10]; [17],1.11 (inactive)
same,fold change,[10]; [18],1.04
same,cell count,[10]; [19],2760
same,cell count,[10]; [20],2500
same,remaining NAD,[11],10 nM (inactive)
O=S(=O)(O)CCCS(=O)(=O)O,nuclear beta-catenin stimulation,[1]; at 10 µM,-2.1% (inactive)
same,nuclear beta-catenin stimulation,"[1]; stimulation, at 2 µM",-0.3%
same,insulin secretion stimulation,[2],2.9% (inactive)
same,viability decrease,[3],-15.7% (inactive)
same,tube area decrease,[4],-1.1% (inactive)
same,GLP1 secretion stimulation,[5],-2.7% (inactive)
same,inhibition of viability,[6],-1.7% (inactive)
same,viability decrease (inhibition),[7],-9.3% (inactive)
same,viability decrease (inhibition),[8],-13.5% (inactive)
same,red/green cell ratio (normalised),[9],0.74 (inactive)
same,normalised cell number,[9]; [15],1.27
same,normalised cell number,[9]; [16],0.94
same,fold change,[10]; [17],0.939 (inactive)
same,fold change,[10]; [18],1.14
same,cell count,[10]; [19],9300
same,cell count,[10]; [20],9900
same,remaining NAD,[11],10 nM (inactive)
